IL-1B inflam inh = blocks inflammasome-driven IL-1 beta release | THP-1 LPS/ATP IL-1B secretion, AlphaLISA, 16 h; stronger effect = lower value | activity change, % at 57.5 µM | 360,000 tested, 4.7% active | AID 743279; in the data active means activity change below about -50%; inconclusive means mostly about -30% to -49%; further: on the % scale 0 is the no-effect control and ±100 the full control effect
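Secreted IL-1B measured by AlphaLISA bead assay after 16 h compound exposure of THP-1 cells; compounds (final up to 57.5 uM) added 1 h before LPS (250 ng/mL) and ATP (1.25 mM) stimulation; lower signal means less secretion.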
SW480 rereplic = induces DNA re-replication in SW480 colon adenocarcinoma cells. SW480 DNA re-replication, Hoechst DNA content imaging, 48 h. Potency, µM (titrated, usually from 46.1 µM), without a hit: at the top dose re-replication activation, most hits filed as activators. 340,000 tested, 1.8% active. AID 624297; further: potency means the concentration at half of the fitted maximal effect; % of control where 0% means no effect; nearly all actives have a fitted effect of over 55% in size
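Hoechst fluorescence of nuclei (405 nm excitation, 500-530 nm emission) measured by plate-scanning imager after 48 hr compound exposure at 37 C; re-replication scored as increased number of nuclei with elevated intensity.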
MCF10A rereplic = inducers of DNA re-replication in MCF 10A breast cells; MCF 10A DNA re-replication, Hoechst nuclear intensity, 48 h; Potency, µM (doses to about 46.1 µM), for the others: at the highest dose activity, positive = re-replication, actives largely listed as activators; 350,000 tested, 2.9% active; AID 624296; further: potency means the concentration at half of the fitted maximal effect; % of control where 0% means no effect; nearly all actives have a fitted effect of over 50% in size
RORg inh = blocks mouse ROR gamma transcriptional activity | 310,000 tested, 5.4% active | Potency, µM (titrated, usually from 53.6 µM), without a hit: at the highest dose activity change, negative = inhibition, most hits filed as inhibitors | Drosophila S2 Gal4-RORgamma UAS-luciferase reporter, 20 h | P51450 | AID 2551; further: potency means the concentration at half of the fitted maximal effect; on the % scale 0 is the no-effect control and ±100 the full control effect; nearly all actives have a fitted effect of over 60% in size
Target sequence (P51450 whole entry, looked up, the tested form may be a part): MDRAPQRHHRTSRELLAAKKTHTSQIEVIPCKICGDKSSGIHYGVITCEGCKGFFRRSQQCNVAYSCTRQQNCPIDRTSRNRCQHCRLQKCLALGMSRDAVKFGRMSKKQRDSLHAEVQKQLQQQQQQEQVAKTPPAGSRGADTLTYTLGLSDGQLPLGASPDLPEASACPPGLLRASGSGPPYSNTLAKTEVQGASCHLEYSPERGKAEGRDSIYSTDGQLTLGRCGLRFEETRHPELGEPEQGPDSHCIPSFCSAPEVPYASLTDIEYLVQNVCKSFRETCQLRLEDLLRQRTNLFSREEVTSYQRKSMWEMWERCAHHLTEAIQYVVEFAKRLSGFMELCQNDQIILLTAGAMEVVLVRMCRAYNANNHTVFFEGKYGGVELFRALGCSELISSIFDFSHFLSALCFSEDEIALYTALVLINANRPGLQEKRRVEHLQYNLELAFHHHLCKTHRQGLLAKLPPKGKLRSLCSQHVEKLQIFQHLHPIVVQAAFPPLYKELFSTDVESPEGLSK
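Drosophila S2 cells stably expressing Gal4-DBD/mouse RORγ fusion under metallothionein promoter plus UAS-luciferase; compound 1 h, then 700 uM CuSO4 induction for 20 h at ambient temperature; inhibition read as reduced luminescence.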
VP16 counter = counter-screen for ROR gamma inhibitors: Gal4-VP16 reporter. Potency, µM (top dose mostly 53.6 µM), without a hit: at the highest dose activity, negative = inhibition, most hits filed as inhibitors. 310,000 tested, 3.5% active. Drosophila S2 Gal4-VP16 UAS-luciferase, luminescence, 20 h;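 further: Gal4-VP16 expression switched on by copper sulfate through the metallothionein promoter; potency means the concentration at half of the fitted maximal effect; on the % scale 0 is the no-effect control and ±100 the full control effect; nearly all actives have a fitted effect of over 50% in size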
Starred values were filed as active, the others as inactive; ? = inconclusive; · = not tested or not shown; [ ] = dose if it differs, or a comment. Compounds with a hit are over-represented: about 11% of the library has one in this group of screens. Unless noted, the call rests on the fitted dose curve; in most records, active means well fitted curve in the direction sought with a large enough effect; inconclusive means small, poorly fitted or top-dose-only effect, or another doubt; inactive means no such curve, though single readings can be large; an effect the other way counts as inactive or inconclusive.

SMILES	IL-1B inflam inh	SW480 rereplic	MCF10A rereplic	RORg inh	VP16 counter
COc1ccc(-c2[nH]ncc2/C=N\NC(=O)c2cccs2)cc1OC	11.1	?	7.5%	5.9%	3.3%
Cc1ccc2c(CC(=O)OCC(=O)N(CC(C)C)c3c(N)n(Cc4ccccc4)c(=O)[nH]c3=O)coc2c1	-25.2	6.51µM*	?	·	·
Brc1cc(-c2ccccc2)nc(-c2ccccc2)n1	-84.3*	9.3%	?	·	·
O=C(Nc1ccc(N2CCN(C(=O)c3ccccc3)CC2)cc1)c1ccc([N+](=O)[O-])o1	-95.5*	-14.7%	?	23.7%	-2.3%
Cc1cc(Oc2ccccc2)nc(-c2ccccc2O)n1	7.6	-3.6%[9.22 µM]	?	?	?
CCc1nnc(NC(=O)c2ccc(-c3ccc(C(C)=O)cc3)o2)s1	?	-12.3%	14.8%	·	·
CCCCC[n+]1ccn(C2=C([O-])c3ccccc3C(=O)/C2=N\S(=O)(=O)c2ccc(Cl)cc2)c1	106.8	-1.3%	7.6%	-24.6%	3.5%
COc1ccc(CNCCC(c2ccc(OC)cc2)c2ccccc2OC)cc1 (stereo unspecified)	-83.1*	?	?	-7.3%	-5.8%
Cc1ccc(OCC(=O)N(C)CC(=O)Nc2ccccc2Cl)c([N+](=O)[O-])n1	18.7	-1.5%	-2.2%	·	·
Cc1ccc(/C=N/NC(=O)CSc2nc3ccccc3s2)o1	13.7	-1.7%	6.9%	-32.6%	4.1%
Clc1cccc(CSc2nnc(-c3ccccn3)n2Cc2ccco2)c1	-19.3	-6.5%	?	?	?
NC(CO)c1csc(NC(=O)Nc2ccccc2Cc2ccccc2)n1 (stereo unspecified)	-13.3	·	·	·	·
NC(=S)NN=C1CCSCC1	-9.0	4.5%	-1.0%	·	·
Cc1ccncc1C(=O)O	·	·	·	10.4%	-3.1%
NC(=S)N1N=C(c2ccccc2)CC1=O	-0.1	0.7%	-2.6%	·	·
CCn1c(CCCCc2n[nH]c(=S)n2CC)n[nH]c1=S	14.4	5.1%	?	5.62µM*	-26.4%
Cc1c(-c2ccccn2)c(=O)[nH]n1-c1ccc(F)cc1	28.4	8.3%	-12.3%	6.31µM*	?
CC(=O)/C(=N\Nc1ccccc1)Sc1cccc2cccnc12	-5.7	0.4%	-6.7%	14.1µM*	?
CCCCCCCc1n[nH]c(=S)n1Cc1ccccc1	5.6	-4.6%[9.22 µM]	?	1.26µM*	?
CC(C)(C)c1cc(CCC(=O)N2CCCC2)cc(C(C)(C)C)c1O	-21.1	5.9%	-20.6%	-14.4%	-6.7%
CCOC(=O)[C@H](CCc1ccccc1)N[C@H]1CCc2ccccc2N(CC(=O)O)C1=O	9.6	-33.0%	?	-15.0%	-1.7%
O=S(=O)(CCN1CCN(C(c2ccccc2)c2ccccc2)CC1)C(F)(F)F	-18.3	?	?	?	15.8µM*
CC(CN1CCCC1)OC(=O)C(c1ccccc1)c1ccccc1 (stereo unspecified)	-27.8	?	0.581µM*	2.0%	-5.4%
COc1ccc(Cl)cc1NC(=O)c1ccc2c(SCC(=O)O)c3c(nc2c1)CCCC3	?	-5.9%	?	?	11.7%
CN(c1ccccc1)S(=O)(=O)c1ccc(NC(=O)c2cccs2)cc1	-60.2*	-2.5%	?	17.1%	-6.1%
SMILES	IL-1B inflam inh	SW480 rereplic	MCF10A rereplic	RORg inh	VP16 counter
CC(C)C[C@@H](CN1CCCC1CN1C(=S)NC[C@@H]1Cc1ccc(O)cc1)N1C[C@H](Cc2ccccc2)N(CC2CCCCCC2)C1=S (stereo partly specified)	0.5	-6.4%	20.8%	·	·
CC1CCc2sc(C(=O)NN=C3CCCC3)cc2C1 (stereo unspecified)	-2.8	·	·	·	·
CNc1ccc(S(=O)(=O)NCC(=O)OC(C)C(=O)N(C)Cc2ccccc2)cc1[N+](=O)[O-] (stereo unspecified)	-10.3	7.7%	-1.8%	·	·
Cc1cnc(CNC(=O)c2csc([C@H]3C[C@H](O)[C@@H](CO)O3)n2)cn1	14.4	·	·	·	·
c1ccc2c(N3CCCCC3)nc(N3CCOCC3)nc2c1	-18.9	11.8%	0.3%	-4.7%	-7.9%[10 µM]
Cc1cc(/C=C(\C#N)C(=O)O)c(C)n1-c1ccc(Br)cc1	-2.6	?	6.4%	-3.4%	-2.8%
CC(C)(C)OC(=O)[C@H](Cc1ccccc1)NC(=O)c1nc[nH]c1C(=O)N1CCN(C(=O)OC(C)(C)C)CC1	-4.6	-36.0%[9.22 µM]	?	11.2µM*	?
O=C(NNC(=O)c1cnccn1)c1ccc(Cl)c(Cl)c1	166.0	7.5%	-4.7%	6.31µM*	10µM*
COc1cccc(C2=NN(C(=O)c3cccs3)C(O)(C(F)(F)F)C2)c1 (stereo unspecified)	-71.8*	21.3%	?	27.3%	3.4%[10 µM]
CCc1ccccc1OCC(=O)N1CCN(c2ncccn2)CC1	-3.4	-10.2%	2.4%	·	·
CCCCCCn1cc(CN2CC(N3CCCCC3)CS2(=O)=O)nn1 (stereo unspecified)	-19.5	·	·	·	·
Cc1c(C)n(-c2ccccc2)c2ncnc(NCCN(C)C)c12	-3.6	-9.3%	22.0%	17.0%	-1.1%
COc1ccccc1CNC(=O)CN1C(=O)N(C)C2(CCCCC2)C1=O	-16.7	-12.7%	10.2%	·	·
O=C1c2ccc3c4c(ccc(c24)C(=O)N1c1cccc(O)c1)C(=O)N(c1cccc(O)c1)C3=O	-13.3	2.59µM*	13µM*	?	?
C[C@@]12C(=O)Nc3ccc(Br)cc3C(=O)N1[C@H]1c3cc(Br)ccc3OC[C@@H]1[C@@H]2c1ccccc1	-20.2	?	-87.8%	·	·
S=C(NCCc1ccccc1)Nc1ccc(N2CCCCC2)cc1	105.2	-13.3%	10.8%	7.94µM*	?
Cc1ccnc(NCc2cc(Cl)ccc2O)c1	-7.1	·	·	·	·
C[C@H](CO)N1C[C@H](C)[C@@H](CN(C)S(=O)(=O)c2ccccc2)Oc2ccc(NC(=O)NC3CCCCC3)cc2C1=O	-0.9	-4.9%	-13.4%	·	·
COc1ccccc1N(CCC#N)C(=S)Nc1ccc(S(=O)(=O)N2CCOCC2)cc1	-3.5	-7.4%	1.3%	·	·
Cc1nnsc1C(=O)NC1CCCc2c1cnn2-c1ccc(F)cc1F (stereo unspecified)	6.5	-0.5%	18.4%	?	7.08µM*
O=[N+]([O-])c1ccc(NS(=O)(=O)c2ccc(Cl)c(Cl)c2)cc1	-27.0	·	·	·	·
CC(C)C(=O)Nc1cccc(COc2ccccc2CN(Cc2ccccc2)C(=O)OC(C)(C)C)c1	-7.2	?	11.6µM*	·	·
CC(=O)c1sc2nsc(SCCN3CCCC3)c2c1N	-93.4*	-2.3%	?	-44.7%	-11.1%
Cc1cccc(/C=N\NC(=O)c2ccc(Cl)cc2)c1O	118.4	?	13.0%	6.31µM*	12.6µM*
S=C(NCCC(c1ccccc1)c1ccccc1)Nc1cccc(Cl)c1	0.1	-2.3%[9.22 µM]	?	5.01µM*	15.8µM*
Nc1cc(S(=O)(=O)N2CCOCC2)ccc1Oc1cccc(Br)c1	-61.0*	4.3%	16.9%	·	·
CCOC(=O)/C=C/C(=O)Nc1ccc(S(=O)(=O)Nc2c(C)cc(C)cc2C)cc1	-72.3*	?	16.4µM*	-35.4%	-0.2%
Cc1ccc(C2(C)NC(=O)N(CC(=O)N(C)CC(=O)Nc3cccc4ccccc34)C2=O)cc1 (stereo unspecified)	40.5	-83.1%	-3.4%	·	·

Bioassay records as filed in PubChem BioAssay.
